The values below come from PubChem BioAssay AID651568 (National Center for Advancing Translational Sciences (NCATS), 2012).

Structures are written as SMILES. Screen size: about 1,200 compounds; about 55 (5%) were called active. Roughly 15% stayed inconclusive and do not appear here. Calls come from the whole dose curve; as a rule, active = well fitted inhibition curve with a large enough effect; inconclusive = small, poorly fitted or top-dose-only effect; inactive = no such curve, though single readings can be large or run the other way. What follows is part of a selection rich in actives, with near analogues and random picks from the rest. A call without a number means that no potency is given here.
Potency is the fitted concentration of half-maximal effect.

The assay is described as follows: qHTS Assay to Find Inhibitors of Chronic Active B-Cell Receptor Signaling: Hit Validation in Renilla Reporter Assay. Note: nearly all actives have a fitted effect of over 70% in size. Conditions: TMD8 IkB-Renilla luciferase reporter, NF-kB signaling; series mostly up to 57.5 µM. From the text:
Diffuse large B-cell lymphoma (DLBCL) is the most common category of non-Hodgkin lymphoma, with ~20,000 new cases per year in the United States. DLBCL should be regarded as a collection of different neoplasms. Microarray gene expression analysis has defined two principal types of DLBCL, named for their similarity to normal B cell stages or activation states: a germinal center B-cell (GCB) type, and an activated B-cell (ABC) type. In ABC-DLBCL, a constitutive high-level activity of the NF-kappaB family of transcription factors has been observed (1) and NF-kappaB target genes are more highly expressed in ABC primary tumors than in GCB tumors. Functional studies have shown a constitutive high-level activity of the IkappaB (inhibitor of kappa-B) kinase (IKK) complex. […] Further analysis of DLBCL primary tumors for NF-kappaB target gene expression imply that although CARD11 is required for constitutive IKK activity in all ABC-DLBCL lines, mutations in CARD11 may be the root cause of IKK activation only in lines or tumors with such mutations. In other words, CARD11 mutations may explain NF-kappaB activation in only 10% of ABC-DLBCL cases. […] This process has been termed 'chronic active BCR signaling' (CABS). The goal of this screen is to find small-molecule inhibitors of the CABS pathway found in ABC-DLBCL lines using a cell-based assay that measures IkappaBalpa stability, which has already been extensively validated in the OCI-Ly3 line (PubChem AID:445; REF: 4). […] Hits from the primary screen were tested in this orthogonal secondary assay. NIH Molecular Libraries Probe Production Network [MLPCN] NIH Chemical Genomics Center [NCGC] MLPCN Grant: R03 DA031086 PI Name: Dr. R. Eric Davis
The IkB-Photinus/Renilla reporter assay differs from the primary assay in that the reporters are constitutively expressed, and based on luciferases that are different from the click beetle luciferases and each other. These differences should help to eliminate artifactual sources of activity specific to the primary assay. This assay uses the Dual-Glo substrate from Promega; extensively validated in a 96-well format, it could be converted to a smaller-well format. All lines needed for the IkB-Photinus/Renilla assay have already been prepared and extensively validated
In the case of `O=C(/C=C\c1ccco1)Nc1cc([N+](=O)[O-])ccc1F`, the Potency entry is “inactive”.
For the molecule `COc1ccc(NC(=O)Cn2nnc(-c3ccccc3NS(=O)(=O)c3ccc(OC)cc3)n2)cc1`, the Potency result was “inactive”.
In the case of `CCOC(=O)c1[nH]c2c(c1C)C(=O)CC(c1ccc(F)cc1)C2` (stereo unspecified) it was “inactive”.
In the case of `COc1ccc(C(=O)NN(C)c2nc(C(F)(F)F)nc3ccccc23)cc1` it was “inactive”; in that of `CCOc1ncccc1C(=O)N1CCN(c2cc(Cl)ccc2C)CC1`, “inactive”; in that of `Cc1nc(N2N=C(c3ccc(Cl)cc3)CC2c2ccco2)sc1C(=O)N(C)C` (stereo unspecified), “inactive”.
In the case of `O=C(/C=C/c1ccc(O)cc1)c1ccc(O)cc1O` it was 10.7 µM (active).
On to `CC(C)(C)c1ccc(C(=O)CCC(=O)NCc2ccccc2)cc1`, for which the Potency entry is “inactive”.
In the case of `CCCc1noc2c1C(c1ccoc1)C(C#N)=C(N)N2` (stereo unspecified) it was 23.9 µM (active); in that of `Cc1ccc(C(=O)c2cc([N+](=O)[O-])ccc2N2CCCCC2)cc1`, “inactive”; in that of `Cc1ccccc1NC(=S)N=Nc1c(O)n(C)c2ccc(S(=O)(=O)N3CCOCC3)cc12`, “inactive”.
In the case of `O=C(Oc1c(Cl)cc(Cl)c2cccnc12)c1ccco1` it was 12 µM (active); in that of `CCC(=O)Nc1nonc1-c1nc2ccccc2n1Cc1cccc2ccccc12`, “inactive”.
For `Cc1c(CCC(=O)N[C@@H](C)C(=O)O)c(=O)oc2cc3oc4c(c3cc12)CCCC4`, the Potency entry is “inactive”.
In the case of `Cc1nc(NC(=O)c2cnccn2)ccc1Br`, the Potency result is “inactive”.
In the case of `C=CCN(C(=O)CSC1=NC(=O)CN1C(C)=O)c1nc(C)c(-c2ccccc2)s1` it was “inactive”; in that of `Cc1ccc(/C=C/C(=O)c2nc3ccccc3[nH]2)cc1`, 16.9 µM (active); in that of `CC[C@]12c3[nH]c4cc(CCC(=O)N(C)C)ccc4c3CCN1C(=O)[C@@H](CC(=O)NCCCN(C)C)C[C@@H]2C(=O)N1CCN(C(=O)c2ccco2)CC1`, “inactive”.
For the molecule `C/C(=N\NC(=O)c1ccc(F)cc1)c1ccccn1`, the Potency entry was “inactive”.
In the case of `Cc1cc(C)cc(NS(=O)(=O)c2ccc(-c3cnc(C4CC4)o3)cc2)c1` it was “inactive”; in that of `COc1cc(OC)cc(C(=O)NCc2ccc3c(c2)CCN3C(=O)c2ccccc2)c1`, “inactive”.
Regarding `COc1ccccc1C(=O)Nc1ccccc1SC(=O)c1ccccc1OC`, the Potency was 23.9 µM (active).
With `CCN(C(=O)COC(=O)c1cc([N+](=O)[O-])ccc1N1CCOCC1)c1ccccc1`, the Potency entry was “inactive”.
In the case of `COc1cccc(C(=O)Nc2cc(NC(=O)c3cccs3)ccc2C)c1OC` it was “inactive”; in that of `O=C(NN=C(c1ccccc1)c1ccccn1)c1ccccc1`, 26.9 µM (active); in that of `CCOC(=O)CSC1=C(C#N)C(c2ccc(C)o2)CC(=O)N1` (stereo unspecified), “inactive”.
In the case of `O=[N+]([O-])c1cc(/C=N/O)ccc1Sc1ccccc1` it was “inactive”; in that of `CC[C@]12c3[nH]c4cc(CCC(=O)N(C)C)ccc4c3CCN1C(=O)[C@@H](CC(=O)NCc1ccco1)C[C@@H]2C(=O)N1CCN(C(=O)c2ccco2)CC1`, “inactive”.
Regarding `CCOc1ccc2c(c1)OC(c1ccc(OC)cc1)(C(F)(F)F)NC2=O` (stereo unspecified), the Potency entry was “inactive”.
In the case of `COc1ccc(C(=O)N2CCc3cc(OC)c(OC)cc3C2c2ccc(OC)c(OC)c2)cc1` (stereo unspecified) it was “inactive”.
Take `Cc1ccc(NC(=S)NC(=O)C2CC2)cc1Cl`: the Potency entry is “inactive”.
In the case of `CCC(NC(=O)CCc1c(C)c2cc3c4c(oc3cc2oc1=O)CCCC4)C(=O)O` (stereo unspecified) it was “inactive”.
In the case of `O=C(Oc1ccc(Cl)c2cccnc12)C12CC3CC(CC(C3)C1)C2` it was “inactive”; in that of `Cc1ccc(C(=O)c2cc([N+](=O)[O-])ccc2N2CCCCC2)c(C)c1`, “inactive”; in that of `CCSc1nc(-c2ccccc2)nc(C(Cl)Cl)n1`, 2.69 µM (active).
In the case of `Cc1ccccc1C(=O)Oc1ccc2ccc(O)cc2c1` it was “inactive”; in that of `CC(=O)Nc1nc2ccc(-c3nc4ccccc4o3)cc2s1`, “inactive”.
As for `COc1cc(/C=C\C(=O)OCn2nnc3ccccc3c2=O)cc(OC)c1OC`, the Potency entry is “inactive”.
In the case of `COc1ccc(S(=O)(=O)N2CCOCC2)cc1NC(=O)/C=C/c1ccc(F)cc1` it was “inactive”.
In the case of `Cc1c(C(=O)Oc2cccc3cccnc23)oc2ccccc12` it was “inactive”.
In the case of `O=C(CCl)Nc1cccc(S(=O)(=O)NC2=NCCCCC2)c1` it was 19 µM (active); in that of `CCOC(=O)C(C)Oc1cccc2c(=O)n(CC(=O)NCc3ccccc3)ccc12` (stereo unspecified), “inactive”.
On to `O=[N+]([O-])c1ccc(Sc2nc3ccccc3o2)c([N+](=O)[O-])c1`, for which the Potency was 3.01 µM (active).
`c1ccc(C2=Nn3c(nnc3-c3n[nH]c4c3CCC4)SC2)cc1`: the Potency entry is “inactive”.
In the case of `Cc1ccc(/C=N/NC(=O)c2cc(-c3cccnc3)nc3ccccc23)cc1` it was “inactive”; in that of `COc1ccc(/C=C/C(=O)c2cc(F)ccc2OC(=O)c2ccccc2C)cc1OC`, 13.5 µM (active); in that of `O=C(Nc1ncc(Cc2ccc(SC(F)F)cc2)s1)c1ccc(OC(F)F)cc1`, “inactive”.
`Cn1c(=O)n(Cc2ccccc2Cl)c2ccccc21`: the Potency result was “inactive”.
In the case of `COc1cc2sc(-c3ccc(S(C)(=O)=O)cc3)c(C#CCO)c2cc1OC` it was “inactive”; in that of `Cc1ccc(C(=O)Sc2cccccc2=O)cc1`, 6.75 µM (active).
`C#C[C@]1(O)CC[C@H]2[C@@H]3CCc4cc(O)ccc4[C@H]3CC[C@@]21C`: the Potency entry is “inactive”.
In the case of `O=C(COc1ccccc1-c1ccccc1)N/N=C/c1ccc2ccccc2c1` it was “inactive”; in that of `Cc1cc(Cl)n2c(nc3ccccc32)c1C#N`, 1.9 µM (active).
With `CCOc1ccc(OCc2ccc(C(=O)N/N=C(\C)c3ccccn3)cc2)cc1`, the Potency entry is “inactive”.
As to `CC[C@@H](C)[C@H](NC(=O)CCc1c(C)c2cc3c4c(oc3c(C)c2oc1=O)CCCC4)C(=O)O`, the Potency entry is “inactive”.
In the case of `COc1ccc2cc(C3c4cc(OC)c(OC)cc4CCN3C(=O)c3ccco3)c(=O)[nH]c2c1` (stereo unspecified) it was “inactive”.
In the case of `COc1ccc(/C=N/NC(=O)CCn2cnc(-c3ccccc3)c2-c2ccccc2)cc1` it was 26.9 µM (active); in that of `NC(=O)c1c(NC(=O)CSc2nc(N)cc(=O)[nH]2)sc2c1CCCC2`, “inactive”.
For `CCOc1cc(Br)c(C=O)cc1OCC`, the Potency entry is “inactive”.
In the case of `Cc1ccc(C(=O)O)cc1NC(=S)NC(=O)C(c1ccccc1)c1ccccc1` it was “inactive”; in that of `Cc1noc(C)c1CSc1ncnc2ccccc12`, “inactive”.
In the case of `COc1ccc(/C=C2\CCc3ccccc3C2=O)cc1O` it was 26.9 µM (active).
In the case of `COc1cc(/C=N/NC(=O)NC2CCCCC2)ccc1O` it was “inactive”.
Take `CCc1cc2c(SCC(=O)Nc3ccc(NC(C)=O)cc3)ncnc2s1`: the Potency result was “inactive”.
With `COc1cc2c(cc1OC)-c1cc(Nc3ccc(C)cc3)nc(=O)n1CC2`, the Potency result is “inactive”.
As for `O=C(CCl)Nc1cc(S(=O)(=O)N2CCCCCC2)ccc1Cl`, the Potency entry is “inactive”.
